Experimental data: the supplement of paper PMC10849652
Of roughly 8,800 targets only a part is listed; those with a hit were picked by preference. About 0.5% of all pairs of compound and target were hits.

Legend:
Experiment in all cases: log2 fold change, soluble protein after heating vs DMSO (PISA); higher = thermal stabilisation; K562 lysate, 10 uM; active = over 0.2 and 3.5 SD of the protein, either way, in both replicates (recomputed)
[1] = compound: C1=CC=C(C=C1)[C@H](COC2=CC3=C(C=C2)NC(=O)N3)NC(=O)C4=CC=CN(C4=O)CC5=CC(=C(C=C5)F)F
Summary of the method: (§1)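 Values give the log-two fold change in thermal stability against solvent controls, from duplicates. Crude K562 extract at 1 mg/mL protein, made by dounce homogenisation in PBS pH 7.4 with 1 mM MgCl2, was treated with 10 μM compound for 30 min. After 3 min heating across 48°C-58°C, aliquots were pooled, adjusted to 0.5% NP-40 at 4°C and centrifuged at 21,000xg for 90 min. The supernatant was measured by TMTpro 16plex LC-MS/MS with channel sums equalised.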

[2] = compound: CC1=C(SC2=C1C(=N[C@H](C3=NN=C(N32)C)CC(=O)N)C4=CC=C(C=C4)Cl)C
Summary of the method: as §1

[3] = compound: CC1=C2C(=CC=C1)N=C(N(C2=O)C3=CC=CC=C3C)CN4C=NC5=C(N=CN=C54)N
Summary of the method: as §1

[4] = compound: Cc1sc2c(c1C)C(c1ccc(Cl)cc1)=N[C@@H](CC(=O)OC(C)(C)C)c1nnc(C)n1-2
Summary of the method: as §1

[5] = compound: c1ccc([C@@H]2C[C@H]2NC2CCNCC2)cc1
Summary of the method: as §1

Measured: log2 fold change

SMG1 (UniProt Q96Q15)
inactive: [1] -0.05 | [2] -0.012 | [3] 0.018 | [4] 0.034 | [5] 0.046

STK39 (UniProt Q9UEW8)
inactive: [1] 0.011 | [2] -0.056 | [3] 0.049 | [4] 0 | [5] 0.078

SF3B6 (UniProt Q9Y3B4)
Chain of UniProt Q9Y3B4 (Q9Y3B4 whole entry, looked up): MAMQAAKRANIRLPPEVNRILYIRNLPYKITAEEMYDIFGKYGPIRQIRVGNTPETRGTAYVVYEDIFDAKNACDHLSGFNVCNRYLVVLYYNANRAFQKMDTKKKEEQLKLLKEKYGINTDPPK
inactive: [1] 0.052 | [2] -0.032 | [3] -0.184 | [4] 0.014 | [5] 0

TANK (UniProt Q92844)
inactive: [1] 0.04 | [2] -0.088 | [3] -0.023 | [4] -0.079 | [5] -0.025

SPAG5 (UniProt Q96R06)
inactive: [1] 0.006 | [2] 0.004 | [3] 0.021 | [4] 0.013 | [5] 0.026

SYF2 (UniProt O95926)
inactive: [1] 0.021 | [2] -0.102 | [3] 0.001 | [4] 0.015 | [5] -0.024

SLC19A1 (UniProt P41440)
inactive: [1] 0.017 | [2] -0.022 | [3] -0.056 | [4] -0.12 | [5] -0.176

SVIP (UniProt Q8NHG7)
inactive: [1] 0.02 | [2] -0.048 | [3] -0.052 | [4] -0.069 | [5] -0.028

SKA2 (UniProt Q8WVK7)
inactive: [1] -0.013 | [2] -0.038 | [3] 0.031 | [4] -0.004 | [5] 0.033

SORBS3 (UniProt O60504)
inactive: [1] 0.047 | [2] 0.081 | [3] -0.049 | [4] 0.028 | [5] 0.022

SRGN (UniProt P10124)
inactive: [1] 0.101 | [2] 0.14 | [3] 0.063 | [4] -0.03 | [5] -0.196

STK11IP (UniProt Q8N1F8)
inactive: [1] 0.002 | [2] 0.072 | [3] 0.019 | [4] 0.019 | [5] 0.015

SH3GL1 (UniProt Q99961)
inactive: [1] 0.007 | [2] 0.016 | [3] 0.007 | [4] 0.012 | [5] 0.003

SLC38A10 (UniProt Q9HBR0)
inactive: [1] 0.007 | [2] 0.007 | [3] 0.036 | [4] -0.053 | [5] -0.04

SLC12A6 (UniProt Q9UHW9)
inactive: [1] 0.006 | [2] 0.017 | [3] 0.017 | [4] 0.036 | [5] 0.008

SLC25A38 (UniProt Q96DW6)
inactive: [1] 0.099 | [2] 0 | [3] 0.013 | [4] -0.323 | [5] -0.047

SUZ12 (UniProt Q15022)
inactive: [1] -0.011 | [2] 0.042 | [3] -0.008 | [4] -0.047 | [5] -0.039

SLC30A9 (UniProt Q6PML9)
inactive: [1] -0.013 | [2] -0.045 | [3] 0.003 | [4] -0.013 | [5] -0.105

SPHK1 isoform 2 (UniProt Q9NYA1)
inactive: [1] -0.014 | [2] -0.034 | [3] -0.038 | [4] -0.003 | [5] 0.092

SH3BP5L (UniProt Q7L8J4)
inactive: [1] 0.015 | [2] 0.015 | [3] 0.047 | [4] 0.01 | [5] -0.024

SLC7A5 (UniProt Q01650)
inactive: [1] 0.019 | [2] -0.027 | [3] 0.003 | [4] -0.061 | [5] -0.231

STK4 (UniProt Q13043)
inactive: [1] -0.031 | [2] -0.098 | [3] -0.05 | [4] -0.029 | [5] -0.124

SOAT1 (UniProt P35610)
inactive: [1] 0.041 | [2] -0.002 | [3] -0.008 | [5] -0.06
active: [4] 0.282

TAPT1 (UniProt Q6NXT6)
inactive: [1] -0.004 | [2] -0.023 | [3] 0.092 | [4] -0.07 | [5] -0.128

SSBP3 (UniProt Q9BWW4)
inactive: [1] -0.113 | [2] -0.031 | [3] 0.062 | [4] -0.06 | [5] -0.005

STAT2 (UniProt P52630)
Chain of UniProt P52630 (P52630 whole entry, looked up): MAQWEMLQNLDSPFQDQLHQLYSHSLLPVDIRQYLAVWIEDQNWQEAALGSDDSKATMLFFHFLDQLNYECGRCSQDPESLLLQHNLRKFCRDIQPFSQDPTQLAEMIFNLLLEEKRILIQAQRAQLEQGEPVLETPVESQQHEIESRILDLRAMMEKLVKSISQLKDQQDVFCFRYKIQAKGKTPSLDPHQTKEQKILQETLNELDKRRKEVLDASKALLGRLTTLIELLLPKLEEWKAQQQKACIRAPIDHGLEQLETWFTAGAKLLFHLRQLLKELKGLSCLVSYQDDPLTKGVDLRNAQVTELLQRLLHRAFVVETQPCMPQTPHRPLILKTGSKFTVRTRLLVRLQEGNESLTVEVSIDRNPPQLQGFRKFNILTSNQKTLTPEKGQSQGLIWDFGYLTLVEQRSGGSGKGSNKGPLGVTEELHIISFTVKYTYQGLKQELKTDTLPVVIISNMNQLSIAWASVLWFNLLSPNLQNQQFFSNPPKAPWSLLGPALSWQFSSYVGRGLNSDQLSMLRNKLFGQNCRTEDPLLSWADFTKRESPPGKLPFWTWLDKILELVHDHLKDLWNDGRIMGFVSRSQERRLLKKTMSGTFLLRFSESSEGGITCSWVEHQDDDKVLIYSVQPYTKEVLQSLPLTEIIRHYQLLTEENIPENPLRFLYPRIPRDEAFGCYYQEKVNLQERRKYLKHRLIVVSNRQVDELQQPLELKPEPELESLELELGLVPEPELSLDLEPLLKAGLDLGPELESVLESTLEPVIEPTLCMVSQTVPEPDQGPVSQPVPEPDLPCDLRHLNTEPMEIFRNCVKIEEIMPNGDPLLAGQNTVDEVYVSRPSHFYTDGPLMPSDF
inactive: [1] -0.033 | [2] 0.005 | [3] 0.043 | [4] 0.033 | [5] 0.017

SURF2 (UniProt Q15527)
inactive: [1] -0.013 | [2] 0.054 | [3] -0.054 | [4] 0.056 | [5] -0.032

STIM1 (UniProt Q13586)
inactive: [1] -0.048 | [2] -0.008 | [3] 0.049 | [4] 0.028 | [5] 0.048

SLC26A6 (UniProt Q9BXS9)
inactive: [1] -0.053 | [2] 0.067 | [3] 0.011 | [4] -0.556 | [5] -0.096

SPNS1 (UniProt Q9H2V7)
inactive: [1] 0.05 | [2] 0.017 | [3] 0.023 | [4] -0.076 | [5] -0.019

SMC2 (UniProt O95347)
inactive: [1] -0.007 | [2] 0.018 | [3] 0.016 | [4] 0.003 | [5] 0.069

STK38 (UniProt Q15208)
Chain of UniProt Q15208 (Q15208 whole entry, looked up): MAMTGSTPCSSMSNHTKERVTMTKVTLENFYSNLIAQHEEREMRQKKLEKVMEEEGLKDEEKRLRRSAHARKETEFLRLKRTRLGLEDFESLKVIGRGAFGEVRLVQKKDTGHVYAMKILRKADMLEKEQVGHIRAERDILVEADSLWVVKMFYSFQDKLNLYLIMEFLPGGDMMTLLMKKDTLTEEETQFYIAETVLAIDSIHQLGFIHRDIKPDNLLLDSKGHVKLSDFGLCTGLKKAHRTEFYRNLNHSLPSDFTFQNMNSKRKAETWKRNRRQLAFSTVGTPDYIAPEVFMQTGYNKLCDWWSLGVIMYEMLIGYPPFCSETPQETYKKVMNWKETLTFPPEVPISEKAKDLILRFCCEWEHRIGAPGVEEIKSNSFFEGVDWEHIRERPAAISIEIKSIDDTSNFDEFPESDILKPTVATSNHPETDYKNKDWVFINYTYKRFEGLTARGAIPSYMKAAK
inactive: [1] -0.089 | [2] -0.02 | [3] -0.014 | [4] -0.012 | [5] -0.066

SMC6 (UniProt Q96SB8)
inactive: [1] -0.049 | [2] 0.006 | [3] 0.014 | [4] -0.036 | [5] -0.047

SPIRE1 (UniProt Q08AE8)
inactive: [1] -0.008 | [2] 0.031 | [3] -0.006 | [4] -0.053 | [5] -0.212

SH3GL3 isoform 3 (UniProt Q99963)
inactive: [1] 0.024 | [2] 0.033 | [3] 0.133 | [4] -0.169 | [5] -0.416

SMAD9 (UniProt O15198)
inactive: [1] 0.102 | [2] -0.074 | [3] 0.058 | [4] -0.099 | [5] 0.042

STUB1 (UniProt Q9UNE7)
inactive: [1] -0.04 | [2] 0.036 | [3] -0.006 | [4] 0.035 | [5] 0.02

SND1 (UniProt Q7KZF4)
inactive: [1] -0.008 | [2] 0.021 | [3] 0.022 | [4] 0.037 | [5] 0.041

SOX5 (UniProt P35711)
inactive: [1] -0.092 | [2] -0.052 | [3] 0.076 | [4] -0.005 | [5] 0

SNRPD2 (UniProt P62316)
inactive: [1] 0.039 | [2] -0.021 | [3] 0.028 | [4] -0.009 | [5] -0.068

SRM (UniProt P19623)
inactive: [1] -0.007 | [2] 0.029 | [3] 0.001 | [4] 0.009 | [5] 0.039

SFN (UniProt P31947)
inactive: [1] 0.039 | [2] -0.033 | [3] -0.023 | [4] 0.041 | [5] 0.046

SHCBP1 (UniProt Q8NEM2)
inactive: [1] 0.056 | [2] 0.012 | [3] -0.032 | [4] -0.022 | [5] -0.039

SLC29A2 (UniProt Q14542)
inactive: [1] 0.106 | [2] 0.001 | [3] 0.044 | [4] -0.116 | [5] -0.233

TAF1B (UniProt Q53T94)
Chain of UniProt Q53T94 (Q53T94 whole entry, looked up): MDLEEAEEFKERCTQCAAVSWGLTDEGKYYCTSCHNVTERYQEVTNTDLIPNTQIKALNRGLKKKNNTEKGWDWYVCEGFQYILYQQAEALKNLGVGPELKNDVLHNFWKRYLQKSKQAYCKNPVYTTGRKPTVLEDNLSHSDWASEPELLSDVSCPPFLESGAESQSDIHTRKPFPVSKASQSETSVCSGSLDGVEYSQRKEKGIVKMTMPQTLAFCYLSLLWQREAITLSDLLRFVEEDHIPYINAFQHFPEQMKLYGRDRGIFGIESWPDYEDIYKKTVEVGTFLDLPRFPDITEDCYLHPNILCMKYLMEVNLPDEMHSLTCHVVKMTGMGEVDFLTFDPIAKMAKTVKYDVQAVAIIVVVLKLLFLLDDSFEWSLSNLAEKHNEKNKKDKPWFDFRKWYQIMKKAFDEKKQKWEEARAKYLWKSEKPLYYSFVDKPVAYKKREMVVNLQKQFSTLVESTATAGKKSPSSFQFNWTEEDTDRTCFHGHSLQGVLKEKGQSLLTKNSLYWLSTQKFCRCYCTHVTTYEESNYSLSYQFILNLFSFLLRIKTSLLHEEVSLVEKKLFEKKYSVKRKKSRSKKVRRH
inactive: [1] -0.073 | [2] 0.071 | [3] 0.499 | [4] -0.13 | [5] -0.008

SPG11 (UniProt Q96JI7)
Chain of UniProt Q96JI7 (Q96JI7 whole entry, looked up): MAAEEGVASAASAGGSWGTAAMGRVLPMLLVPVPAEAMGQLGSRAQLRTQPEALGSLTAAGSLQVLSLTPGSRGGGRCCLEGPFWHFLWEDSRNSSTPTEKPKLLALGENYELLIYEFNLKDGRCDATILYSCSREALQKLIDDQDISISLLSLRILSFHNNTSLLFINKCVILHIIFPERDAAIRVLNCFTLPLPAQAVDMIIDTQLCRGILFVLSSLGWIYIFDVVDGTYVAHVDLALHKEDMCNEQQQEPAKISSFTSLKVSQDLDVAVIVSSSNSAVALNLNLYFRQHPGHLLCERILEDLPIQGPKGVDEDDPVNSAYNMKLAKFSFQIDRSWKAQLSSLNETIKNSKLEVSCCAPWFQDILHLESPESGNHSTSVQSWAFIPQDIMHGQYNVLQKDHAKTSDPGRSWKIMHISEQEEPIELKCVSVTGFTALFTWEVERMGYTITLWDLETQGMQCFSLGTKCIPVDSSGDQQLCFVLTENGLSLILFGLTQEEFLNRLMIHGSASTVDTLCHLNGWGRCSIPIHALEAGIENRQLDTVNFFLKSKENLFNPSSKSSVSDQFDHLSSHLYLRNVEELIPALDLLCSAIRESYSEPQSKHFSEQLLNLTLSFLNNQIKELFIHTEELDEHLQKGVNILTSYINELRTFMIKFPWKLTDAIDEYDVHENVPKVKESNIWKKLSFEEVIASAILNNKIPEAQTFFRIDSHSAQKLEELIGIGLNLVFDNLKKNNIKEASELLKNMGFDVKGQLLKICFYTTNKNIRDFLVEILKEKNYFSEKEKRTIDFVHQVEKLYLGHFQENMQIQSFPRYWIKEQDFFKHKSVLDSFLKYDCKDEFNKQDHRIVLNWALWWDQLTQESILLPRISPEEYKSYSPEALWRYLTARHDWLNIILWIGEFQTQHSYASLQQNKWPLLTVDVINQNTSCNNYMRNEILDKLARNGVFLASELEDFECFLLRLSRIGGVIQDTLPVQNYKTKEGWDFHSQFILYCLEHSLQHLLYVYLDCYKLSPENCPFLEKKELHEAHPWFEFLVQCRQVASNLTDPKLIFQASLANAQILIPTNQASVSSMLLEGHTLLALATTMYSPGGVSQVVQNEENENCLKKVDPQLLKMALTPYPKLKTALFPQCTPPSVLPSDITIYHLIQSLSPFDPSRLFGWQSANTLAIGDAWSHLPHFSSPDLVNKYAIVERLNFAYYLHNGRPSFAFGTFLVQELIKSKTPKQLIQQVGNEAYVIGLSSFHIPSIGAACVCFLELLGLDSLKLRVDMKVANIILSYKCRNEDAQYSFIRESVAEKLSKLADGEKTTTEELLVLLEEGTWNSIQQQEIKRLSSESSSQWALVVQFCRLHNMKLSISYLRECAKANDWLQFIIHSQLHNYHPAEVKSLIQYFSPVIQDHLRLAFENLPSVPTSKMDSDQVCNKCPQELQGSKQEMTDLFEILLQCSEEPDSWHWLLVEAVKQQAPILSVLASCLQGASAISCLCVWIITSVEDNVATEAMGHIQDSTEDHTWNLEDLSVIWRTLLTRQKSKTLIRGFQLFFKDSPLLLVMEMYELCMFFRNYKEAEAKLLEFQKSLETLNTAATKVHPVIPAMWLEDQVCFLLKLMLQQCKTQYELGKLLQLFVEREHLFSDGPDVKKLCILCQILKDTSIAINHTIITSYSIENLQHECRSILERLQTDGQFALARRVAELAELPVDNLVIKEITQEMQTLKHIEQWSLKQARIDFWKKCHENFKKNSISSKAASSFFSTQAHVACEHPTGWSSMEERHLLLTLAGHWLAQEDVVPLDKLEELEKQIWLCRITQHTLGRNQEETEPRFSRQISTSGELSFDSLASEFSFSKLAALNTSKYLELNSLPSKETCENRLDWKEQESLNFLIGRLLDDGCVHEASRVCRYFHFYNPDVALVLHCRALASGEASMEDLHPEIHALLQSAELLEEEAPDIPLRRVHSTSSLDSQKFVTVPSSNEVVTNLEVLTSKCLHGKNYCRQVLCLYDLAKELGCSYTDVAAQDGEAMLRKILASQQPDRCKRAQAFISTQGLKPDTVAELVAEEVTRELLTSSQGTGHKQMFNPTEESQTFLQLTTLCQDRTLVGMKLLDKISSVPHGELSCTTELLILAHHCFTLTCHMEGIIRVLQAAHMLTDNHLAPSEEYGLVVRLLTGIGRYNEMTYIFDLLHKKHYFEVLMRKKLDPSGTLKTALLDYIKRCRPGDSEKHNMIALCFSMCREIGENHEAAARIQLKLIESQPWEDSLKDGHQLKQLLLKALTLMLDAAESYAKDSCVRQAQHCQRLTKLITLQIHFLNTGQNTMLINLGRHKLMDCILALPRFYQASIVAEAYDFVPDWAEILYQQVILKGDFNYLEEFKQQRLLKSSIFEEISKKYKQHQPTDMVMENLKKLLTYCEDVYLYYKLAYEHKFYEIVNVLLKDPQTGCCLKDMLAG
inactive: [1] -0.22 | [2] -0.253 | [3] 0.015 | [4] 0.067 | [5] 0.006

TADA3 (UniProt O75528)
inactive: [1] 0.043 | [2] 0 | [3] 0.087 | [4] -0.015 | [5] -0.098

SRRT (UniProt Q9BXP5)
inactive: [1] -0.003 | [2] 0.02 | [3] -0.002 | [4] 0.021 | [5] 0.068

SRSF7 (UniProt Q16629)
inactive: [1] -0.005 | [2] 0.023 | [3] 0.04 | [4] 0.025 | [5] -0.045

SPATS2 (UniProt Q86XZ4)
Chain of UniProt Q86XZ4 (Q86XZ4 whole entry, looked up): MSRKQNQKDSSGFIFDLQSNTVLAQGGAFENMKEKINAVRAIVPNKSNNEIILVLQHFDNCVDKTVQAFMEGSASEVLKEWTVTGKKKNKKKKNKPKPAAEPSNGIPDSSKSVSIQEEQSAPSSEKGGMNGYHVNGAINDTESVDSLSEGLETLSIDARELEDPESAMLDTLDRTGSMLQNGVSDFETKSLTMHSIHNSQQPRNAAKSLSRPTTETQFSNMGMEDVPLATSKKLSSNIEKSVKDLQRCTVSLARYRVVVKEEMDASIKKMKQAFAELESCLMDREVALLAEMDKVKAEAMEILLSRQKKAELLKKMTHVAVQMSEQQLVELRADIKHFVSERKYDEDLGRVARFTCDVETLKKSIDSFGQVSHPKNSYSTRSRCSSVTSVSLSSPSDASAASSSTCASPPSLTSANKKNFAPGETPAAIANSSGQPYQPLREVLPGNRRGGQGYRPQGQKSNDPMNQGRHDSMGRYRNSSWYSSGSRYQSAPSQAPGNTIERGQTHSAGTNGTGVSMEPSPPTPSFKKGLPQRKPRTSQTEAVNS
inactive: [1] 0.042 | [2] -0.035 | [3] 0.061 | [4] -0.014 | [5] -0.07

SNAP23 (UniProt O00161)
inactive: [1] 0.059 | [2] -0.038 | [3] -0.005 | [4] 0.007 | [5] 0.066

SH3BP2 isoform 4 (UniProt P78314)
inactive: [1] -0.05 | [2] 0.211 | [3] -0.124 | [4] 0.035 | [5] -0.021

SLC25A32 (UniProt Q9H2D1)
inactive: [1] 0.032 | [2] 0.014 | [3] 0.016 | [4] -0.053 | [5] -0.06
